These results are taken from PubChem BioAssay (EPA / NIEHS).

The source made the active and inactive calls. The calls were made as follows: active = hit-call score of the fitted dose curve at least 0.9, where 1 is the maximum; inconclusive = response in the unintended direction; inactive = score below 0.9.

A short description of the experiment: CPHEA_Stoker_NIS_Cytotoxicity: Cytotoxicity Assessment for CPHEA's Radioactive Iodide Uptake (RAIU) Assay for Sodium/Iodide Symporter (NIS) Inhibition, Stoker and Laws Labs (AID 2283897).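 As to AC50: active means loss of ATP signal versus DMSO meaning cytotoxicity.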 The protocol: CPHEA_Stoker_NIS is a cell-based, single-readout assay that uses hNIS-HEK293T-EPA, a novel human kidney cell line expressing human NIS, with measurements taken at 2 hours after chemical dosing in a 96-well plate. This radioactive iodide uptake (RAIU) assay is used to identify inhibitors of NIS-mediated iodide uptake. A parallel cytoxicity assay (Cell Titer Glo, Promega) was also run in the same cell line.CPHEA_Stoker_NIS_Cytotoxicity is one of 2 assay components measured from the CPHEA_Stoker_NIS assay. It is designed to make measurements of atp content, a form of viability reporter, as detected with bioluminescence signals by Luciferase-coupled ATP quantitation technology.Data from the assay component CPHEA_Stoker_NIS_Cytotoxicity was analyzed at the endpoint, CPHEA_Stoker_NIS_Cytotoxicity, in the positive analysis fitting direction relative to DMSO as the negative control and baseline of activity. Using a type of viability reporter, measures of ATP content for loss-of-signal activity can be used to understand the viability. To generalize the intended target to other relatable targets, this assay endpoint is annotated to the cell cycle intended target family, where the subfamily is cytotoxicity.
hNIS-HEK293T-EPA cells were seeded with a MultiFlo FX dispenser (BioTek, Winooski, VT) into ScintiPlate-96 microplates (Perkin Elmer, Waltham, MA) at a density of 4.0x10^4 cells per well in 200uL growth media and incubated for 40 hours before experimentation. On day of the assay, carrier-free 125I (Perkin-Elmer, Waltham, MA; specific activity: 17.4Ci/mg) was diluted with Hanks' balanced salt solution (Sigma, St. Louis, MO) supplemented with 10mM HEPES (uptake buffer; pH 7.4) at 5uCi/mL (288pg 125I/mL uptake buffer; 2.30nM). The assay was initiated by washing cells twice with 200uL uptake buffer using a 96-well Tecan HydroSpeed plate washer (Tecan, Mannedorf, Switzerland). Uptake buffer (59.7uL) was then added back to each well. Chemical samples (350nL at 200X) were administered using the HDR tool as previously described to achieve a 1X chemical/0.5% final DMSO concentration with subsequent addition of 10uL of 125I dilution (final [125I]: 329pM; 2.88pg/well) for a final reaction volume of 70uL/well. Cells were incubated at room temperature for 2 hours and then washed twice with 200uL ice cold uptake buffer. All uptake buffer was aspirated from wells, plates were sealed, and read on a MicroBeta2 plate reader (Perkin Elmer, Waltham, MA) using a detection protocol to measure CPM corresponding to intracellular 125I concentration. Each chemical concentration (0.001, 0.01, 0.1, 1.0, 10, and 100uM) was assayed in triplicate with three independent biological replicate plates (3 sequential cell passages). Additionally, a concentration response of NaClO4 (0.001, 0.01, 0.1, 1.0, 10, and 100uM) served as a positive control inhibition curve on each RAIU assay plate. DMSO control wells were assayed on each plate as a measure of maximum iodide uptake for normalization and determination of intra- and inter-assay variation. (Toxicol In Vitro, 2017, 40:66-78).
Turning to `CCCCC(CC)C(=O)O` (stereo not drawn), the outcome was inactive. Turning to `Cc1[nH]nc2c1N=C(c1ccccc1Cl)c1cc([N+](=O)[O-])ccc1N2`, the outcome was inactive. `Cc1cc(C(C)(C)C)c(O)c(C(C)(C)C)c1`: the outcome was inactive.

As for `O=C(CCCN1CCC(O)(c2ccc(Cl)cc2)CC1)c1ccc(F)cc1`, the result was inactive.

In the case of `CCCCc1oc2ccccc2c1C(=O)c1cc(I)c(OCCN(CC)CC)c(I)c1`, the outcome was inactive.

Regarding `CCCCCCc1ccc(N)cc1`, the outcome was inactive. In the case of `CC(C)c1c(C(=O)Nc2ccccc2)c(-c2ccccc2)c(-c2ccc(F)cc2)n1CC[C@@H](O)C[C@@H](O)CC(=O)O`, the outcome was inactive. `NCCN`: the outcome was inactive. As to `O=C1OC2(c3ccccc31)c1cc(I)c(O)c(I)c1Oc1c2cc(I)c(O)c1I`, the outcome was inactive. On to `Cc1cc(Cc2cc(C)cc(C(C)(C)C)c2O)c(O)c(C(C)(C)C)c1`, for which the outcome was inactive. With `O=C(O)C(=O)O`, the result was inactive.

As a reminder, the AC50 is the concentration giving half of the maximal activity seen. On to `NC(=NCCCCCCN=C(N)/N=C(\N)Nc1ccc(Cl)cc1)/N=C(\N)Nc1ccc(Cl)cc1`, for which the AC50 is 87 µM (active).

For `CCCCCCCCCCCC`, the outcome was inactive.
